# Assay results: PubChem BioAssay AID493094 (Broad Institute, 2011)
# Active and inactive are the calls of the source.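 How the source made its calls: active means falling FRET signal with an AC50 fitted within ten times the highest valid concentration tested for that sample (actives reach about 61 µM in these data); inactive means the rest, including compounds that raise the signal.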
# Test: YIC FRET probe signal interference, dose response, counter-screen for RanGTP-importin-beta inhibitor project, biochemical, dry powder samples (AID 493094)
# Settings: cell-free YIC FRET probe, YFP/CFP ratio; series mostly up to 100 µM; activity change, negative = inhibition: at the top concentration
SMILES,AC50,"activity change, negative = inhibition"
CC1=C(C(=O)OCC2CCCO2)C(c2ccccc2OC(C)C)C2C(=O)CC(c3ccco3)CC2=N1 (stereo unspecified),13.2 µM (active),
Cc1cc(Nc2ccc(C(F)(F)F)cc2)n2ncnc2n1,,-7.53% (inactive)
O=C(O)Cn1cc(/C=C2\SC(=O)N(CC(=O)N3CCCCCC3)C2=O)c2ccccc21,55.3 µM (active),
C=CCn1c(N)c(C(=O)OCCC)c2nc3ccccc3nc21,36.9 µM (active),
C[C@H](Nc1nc(Cl)nc2ccccc12)c1ccccc1,,-1.62% (inactive)
CC(Nc1nc(N2CCCC2)nc2ccccc12)c1ccccc1 (stereo unspecified),,-5.12% (inactive)
CCCN(CCC)c1nc(Cl)nc2ccccc12,,-9.7% (inactive)
C[C@@H](Nc1nc(Cl)nc2ccccc12)c1ccccc1,,-3.98% (inactive)
CC1(C)CC(=O)c2c(C(F)(F)F)nn(-c3ccc(C(N)=O)c(NC4CCC(OC(=O)CN)CC4)c3)c2C1 (stereo unspecified),,-7.87% (inactive)
CCNc1nc(N2CCCC2)nc2ccccc12,,-7.07% (inactive)
C[C@@H](Nc1nc(N2CCCC2)nc2ccccc12)c1ccccc1,,2.73% (inactive)
c1ccc(CNc2nc(N3CCCC3)nc3ccccc23)cc1,,6.88% (inactive)
COc1cc2nc(N3CCCC3)nc(N3CCCC3)c2cc1OC,,-4.26% (inactive)
Clc1nc(NCc2ccccc2)c2ccccc2n1,,-8.16% (inactive)
C[C@H](Nc1nc(N2CCCC2)nc2ccccc12)c1ccccc1,,-2.49% (inactive)
c1ccc2c(N3CCOCC3)nc(N3CCOCC3)nc2c1,,-0.521% (inactive)
CCCN(CCC)c1nc(N2CCCC2)nc2cc(OC)c(OC)cc12,,0.149% [at 50 µM] (inactive)
Cc1ccc(S(=O)(=O)c2cc3c(=O)n4cccc(C)c4nc3n(C3CCCCC3)c2=N)cc1,26 µM (active),

SMILES,AC50,"activity change, negative = inhibition"
CCCN(CCC)c1nc(N2CCOCC2)nc2ccccc12,,-4.59% (inactive)
CCCN(CCC)c1nc(N2CCCC2)nc2ccccc12,inactive,
CCCN(CCC)c1nc(NCc2ccccc2)nc2ccccc12,,-6.33% (inactive)
CCCN(CCC)c1nc(N)c2ccccc2n1,,-8.69% (inactive)
CCCN(CCC)c1nc(N2CCCC2)c2cc(OC)c(OC)cc2n1,,-7.73% [at 26 µM] (inactive)
CC1(C)CC(=O)c2c(C(F)(F)F)nn(-c3ccc(C(N)=O)c(NC4CCC(O)CC4)c3)c2C1 (stereo unspecified),,-5.26% (inactive)
c1ccc2c(N3CCCC3)nc(N3CCCC3)nc2c1,,-8.4% (inactive)
COc1cc(OC)cc(C(=O)NCCNc2nc3cc(C)cc(C)c3cc2C#N)c1,27 µM (active),
COc1ccc(-c2cc(C(F)(F)F)n3nc(N)nc3n2)cc1,54.5 µM (active),
CC(C)SCC(=O)Nc1ncc2c(n1)-c1ccccc1CC2,6.37 µM (active),
COc1ccc(CCNC(=O)c2cc3c(=O)n4cccc(C)c4nc3n(CCCN3CCOCC3)c2=N)cc1,4.28 µM (active),
COCCNC(=O)/C(C#N)=C/c1cn(CC(=O)NCc2ccco2)c2ccccc12,61.3 µM (active),
CCCN(CCC)c1nc(N2CCNCC2)c2ccccc2n1,,-12.9% (inactive)
Cc1cccc(-n2c(C)cc(/C=C3/C(=N)N4N=C(CC(C)C)SC4=NC3=O)c2C)c1,25.4 µM (active),
CCN(CC)c1nc(N2CCCC2)nc2ccccc12,,-6.96% (inactive)
O=c1[nH]c(N2CCCC2)nc2ccccc12,,-5.45% (inactive)
CC1(C)CCC(c2ccc(Cl)cc2)=C(CN2CCN(c3ccc(C(=O)NS(=O)(=O)c4ccc(N[C@H](CCN5CCOCC5)CSc5ccccc5)c(S(=O)(=O)C(F)(F)F)c4)cc3)CC2)C1,,-3.98% (inactive)
CC1(C)CC(=O)c2c(C(F)(F)F)nn(-c3ccc(C(N)=O)c(OC4CCC(N)CC4)c3)c2C1 (stereo unspecified),,-11.5% (inactive)
